Positions count from the first letter of the chain named. Over roughly 16,000 sequences, “ka relative to ugcaugu” has its median near 0.0091; the highest 2% begin near 0.032. The list comes from a sample in which the highest values are over-represented; it also holds similar and randomly drawn sequences.
T1: RBFOX1 RRM (Homo sapiens, UniProt Q9NWB1 109-208)
T1 sequence: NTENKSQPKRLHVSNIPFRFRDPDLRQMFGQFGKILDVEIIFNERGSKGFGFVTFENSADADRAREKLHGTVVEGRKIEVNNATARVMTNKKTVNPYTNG

B1: AAUAAUA (DNA:RNA)
RNA: GGGAGACCGGAAUUCAGAUUGUCCAAUAAUAUUAAAUCCCGUCGUAGCCACCA
DNA 1: CAATCTGAATTCCGGTCTCCC
DNA 2: TGGTGGCTACGACGGGATT
B2: GCGUGUG (DNA:RNA)
RNA: B1 RNA with A25G, A26C, U27G, A28U, A29G, A31G
DNA 1: CAATCTGAATTCCGGTCTCCC
DNA 2: TGGTGGCTACGACGGGATT
B3: UCUAACG (DNA:RNA)
RNA: B1 RNA with A25U, A26C, U30C, A31G
DNA 1: CAATCTGAATTCCGGTCTCCC
DNA 2: TGGTGGCTACGACGGGATT
B4: UCCCUGA (DNA:RNA)
RNA: B1 RNA with A25U, A26C, U27C, A28C, A29U, U30G
DNA 1: CAATCTGAATTCCGGTCTCCC
DNA 2: TGGTGGCTACGACGGGATT
B5: UCAAAGA (DNA:RNA)
RNA: B1 RNA with A25U, A26C, U27A, U30G
DNA 1: CAATCTGAATTCCGGTCTCCC
DNA 2: TGGTGGCTACGACGGGATT
B6: UGCAGCC (DNA:RNA)
RNA: B1 RNA with A25U, A26G, U27C, A29G, U30C, A31C
DNA 1: CAATCTGAATTCCGGTCTCCC
DNA 2: TGGTGGCTACGACGGGATT
B7: CGUUGGA (DNA:RNA)
RNA: B1 RNA with A25C, A26G, A28U, A29G, U30G
DNA 1: CAATCTGAATTCCGGTCTCCC
DNA 2: TGGTGGCTACGACGGGATT
B8: GGACCUA (DNA:RNA)
RNA: B1 RNA with A25G, A26G, U27A, A28C, A29C
DNA 1: CAATCTGAATTCCGGTCTCCC
DNA 2: TGGTGGCTACGACGGGATT
B9: GGGGGUC (DNA:RNA)
RNA: B1 RNA with A25G, A26G, U27G, A28G, A29G, A31C
DNA 1: CAATCTGAATTCCGGTCTCCC
DNA 2: TGGTGGCTACGACGGGATT
B10: CCGGGUC (DNA:RNA)
RNA: B1 RNA with A25C, A26C, U27G, A28G, A29G, A31C
DNA 1: CAATCTGAATTCCGGTCTCCC
DNA 2: TGGTGGCTACGACGGGATT
B11: GGGUCUU (DNA:RNA)
RNA: B1 RNA with A25G, A26G, U27G, A28U, A29C, A31U
DNA 1: CAATCTGAATTCCGGTCTCCC
DNA 2: TGGTGGCTACGACGGGATT
B12: GGGGUCU (DNA:RNA)
RNA: GGGAGACCGGAAUUCAGAUUGUCCGGGGUCUUUAAAUCCCGUCGUAGCCACCA
DNA 1: CAATCTGAATTCCGGTCTCCC
DNA 2: TGGTGGCTACGACGGGATT
B13: CGGGGUC (DNA:RNA)
RNA: B12 RNA with G25C, U29G, C30U, U31C
DNA 1: CAATCTGAATTCCGGTCTCCC
DNA 2: TGGTGGCTACGACGGGATT
B14: CGGGUCU (DNA:RNA)
RNA: B12 RNA with G25C
DNA 1: CAATCTGAATTCCGGTCTCCC
DNA 2: TGGTGGCTACGACGGGATT
B15: UACCUCU (DNA:RNA)
RNA: B12 RNA with G25U, G26A, G27C, G28C
DNA 1: CAATCTGAATTCCGGTCTCCC
DNA 2: TGGTGGCTACGACGGGATT
B16: CUGGGAG (DNA:RNA)
RNA: B12 RNA with G25C, G26U, U29G, C30A, U31G
DNA 1: CAATCTGAATTCCGGTCTCCC
DNA 2: TGGTGGCTACGACGGGATT
B17: GUUAGAA (DNA:RNA)
RNA: B1 RNA with A25G, A26U, A29G, U30A
DNA 1: CAATCTGAATTCCGGTCTCCC
DNA 2: TGGTGGCTACGACGGGATT
B18: AGUGUCU (DNA:RNA)
RNA: B12 RNA with G25A, G27U
DNA 1: CAATCTGAATTCCGGTCTCCC
DNA 2: TGGTGGCTACGACGGGATT
B19: AGAUAUU (DNA:RNA)
RNA: B1 RNA with A26G, U27A, A28U, A31U
DNA 1: CAATCTGAATTCCGGTCTCCC
DNA 2: TGGTGGCTACGACGGGATT
B20: AGUGGUA (DNA:RNA)
RNA: B1 RNA with A26G, A28G, A29G
DNA 1: CAATCTGAATTCCGGTCTCCC
DNA 2: TGGTGGCTACGACGGGATT
B21: CGGGCAG (DNA:RNA)
RNA: B12 RNA with G25C, U29C, C30A, U31G
DNA 1: CAATCTGAATTCCGGTCTCCC
DNA 2: TGGTGGCTACGACGGGATT
B22: GGGGCAG (DNA:RNA)
RNA: B12 RNA with U29C, C30A, U31G
DNA 1: CAATCTGAATTCCGGTCTCCC
DNA 2: TGGTGGCTACGACGGGATT
B23: CGGGCAA (DNA:RNA)
RNA: B12 RNA with G25C, U29C, C30A, U31A
DNA 1: CAATCTGAATTCCGGTCTCCC
DNA 2: TGGTGGCTACGACGGGATT
B24: GGGCAGU (DNA:RNA)
RNA: B12 RNA with G28C, U29A, C30G
DNA 1: CAATCTGAATTCCGGTCTCCC
DNA 2: TGGTGGCTACGACGGGATT
B25: GGGCAAA (DNA:RNA)
RNA: B12 RNA with G28C, U29A, C30A, U31A
DNA 1: CAATCTGAATTCCGGTCTCCC
DNA 2: TGGTGGCTACGACGGGATT
B26: GGGGCAA (DNA:RNA)
RNA: B12 RNA with U29C, C30A, U31A
DNA 1: CAATCTGAATTCCGGTCTCCC
DNA 2: TGGTGGCTACGACGGGATT
B27: CCAUAAU (DNA:RNA)
RNA: B1 RNA with A25C, A26C, U27A, A28U, U30A, A31U
DNA 1: CAATCTGAATTCCGGTCTCCC
DNA 2: TGGTGGCTACGACGGGATT
B28: CCUAAGA (DNA:RNA)
RNA: B1 RNA with A25C, A26C, U30G
DNA 1: CAATCTGAATTCCGGTCTCCC
DNA 2: TGGTGGCTACGACGGGATT
B29: GUAGGGA (DNA:RNA)
RNA: B12 RNA with G26U, G27A, U29G, C30G, U31A
DNA 1: CAATCTGAATTCCGGTCTCCC
DNA 2: TGGTGGCTACGACGGGATT
B30: CUCCGUG (DNA:RNA)
RNA: B1 RNA with A25C, A26U, U27C, A28C, A29G, A31G
DNA 1: CAATCTGAATTCCGGTCTCCC
DNA 2: TGGTGGCTACGACGGGATT
B31: CGGUUAU (DNA:RNA)
RNA: B12 RNA with G25C, G28U, C30A
DNA 1: CAATCTGAATTCCGGTCTCCC
DNA 2: TGGTGGCTACGACGGGATT

Biological target: T1, RBFOX1 RRM
Assay: EMSA; HiTS-Eq, 1 nM pool, 10 min; buffer printed only for the single-RNA assays: 10 mM Tris pH 7.5, 150 mM NaCl, 3.4 mM EDTA, 0.001% NP-40, 30 C
Conditions: tags: His6 N-terminal (pET28a); label: 5' 32P
Summary of the method: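 Purified RbFox RRM, wild type or mutant, was incubated for 10 min in 50 µL with 1 nM of a 5′-radiolabelled RNA pool carrying 7 randomized nucleotides, whose flanks were annealed to DNA oligonucleotides, over a series of increasing protein concentrations. Unbound RNA was resolved on 8% native PAGE, cut out, reverse-transcribed, barcoded by PCR and sequenced on an Illumina HiSeq 2500. Relative association constants were derived from changes in read counts for each RNA species versus the control reaction and normalised to the cognate motif.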

Binder | binding signal
B1 | 0.000771 KA relative to UGCAUGU
B2 | 0.0222 KA relative to UGCAUGU
B3 | 0.00601 KA relative to UGCAUGU
B4 | 0.00782 KA relative to UGCAUGU
B5 | 0.00287 KA relative to UGCAUGU
B6 | 0.0108 KA relative to UGCAUGU
B7 | 0.00714 KA relative to UGCAUGU
B8 | 0.0035 KA relative to UGCAUGU
B9 | 0.0306 KA relative to UGCAUGU
B10 | 0.0244 KA relative to UGCAUGU
B11 | 0.00918 KA relative to UGCAUGU
B12 | 0.0436 KA relative to UGCAUGU
B13 | 0.0407 KA relative to UGCAUGU
B14 | 0.0296 KA relative to UGCAUGU
B15 | 0.00134 KA relative to UGCAUGU
B16 | 0.0142 KA relative to UGCAUGU

Binder | binding signal
B17 | 0.0142 KA relative to UGCAUGU
B18 | 0.0109 KA relative to UGCAUGU
B19 | 0.00865 KA relative to UGCAUGU
B20 | 0.0144 KA relative to UGCAUGU
B21 | 0.0252 KA relative to UGCAUGU
B22 | 0.0491 KA relative to UGCAUGU
B23 | 0.0227 KA relative to UGCAUGU
B24 | 0.0161 KA relative to UGCAUGU
B25 | 0.0043 KA relative to UGCAUGU
B26 | 0.032 KA relative to UGCAUGU
B27 | 0.00169 KA relative to UGCAUGU
B28 | 0.00773 KA relative to UGCAUGU
B29 | 0.00497 KA relative to UGCAUGU
B30 | 0.0111 KA relative to UGCAUGU
B31 | 0.0102 KA relative to UGCAUGU

Reference: publication PMC9911399, “Two distinct binding modes provide the RNA-binding protein RbFox with extraordinary sequence specificity”
